The values that follow come from PubChem BioAssay AID2717 (Broad Institute, 2010).

The inhibition is the change of the read-out against control, counted positive when it falls.

Among all 300,000 compounds or so, about 3,200 (1.1%) were called active. For the sample, actives were picked, then their nearest neighbours and some compounds at random. Unmarked numbers belong to inactive results. Rule as the data show it: active = inhibition above about 75%; inconclusive = no clear call, values can overlap the other calls; inactive = below that; tested in HMLE shEcad cells.

This test can be described thus: growth suppression of cancer stem-like cells – cell-based, luminescence, primary screen (AID 2717). As to conditions: cancer stem cell-like cells viability, at 7.5 µM, active compounds read high.
Consider `COc1ccc(C=Nc2cccc3ncccc23)cc1`, for which the inhibition is -1.64%.

As to `CSCCC1NC(=O)N(CC(=O)Nc2cccc(S(=O)(=O)N3CCCCCC3)c2)C1=O` (stereo not drawn), the inhibition is -15.7%. For the compound `O=C(CNC(=O)c1n[nH]c2ccccc12)Nc1cc(Cl)ccc1Cl`, the inhibition was 5.44%. Regarding `Cc1cc(NC(=O)COC(=O)/C=C/c2ccc(C)o2)no1`, the inhibition is -11.7%. Turning to `O=C(O)CC1=C(Nc2ccccc2)C(=O)N(c2ccccc2)C1c1ccc(Cl)cc1` (stereo not drawn), the inhibition was 9.27%. As to `COc1ccc2c(c1)c1ncn(Cc3ccccn3)c(=O)c1n2C`, the inhibition was -14.9%. The value for `CN1C(=O)[C@H]2[C@@H](/C=C/c3ccccc3)N3C(=O)CN(Cc4ccc(-c5ccccc5)cc4)C(=O)[C@@]3(C)[C@H]2C1=O` was -4%; that for `NS(=O)(=O)c1ccc(NC(=O)COC(=O)c2c3c(nc4ccccc24)/C(=C\c2ccc4c(c2)OCO4)CCC3)cc1` was 93.4% (active); that for `COc1ccc(OC)c(/C=C/C(=O)c2ccc3c(c2)OCO3)c1` was 23.6%. The value for `O=C1C=C(c2ccnc3cc(Cl)ccc23)C[C@@H](c2ccc3c(c2)OCO3)C1` was 6.37%; that for `C[C@H](CO)N1C[C@H](C)[C@@H](CN(C)C(=O)Nc2ccc3c(c2)OCO3)Oc2c(cccc2N(C)C)C1=O` was -12.1%; that for `COc1ccccc1N1CCN(C(=O)CSc2ncnc3c2cnn3-c2ccc(C)c(C)c2)CC1` was 75.8% (active). As to `CC(=O)Nc1ccc(C(=O)/C=C/c2ccc[nH]2)cc1`, the inhibition was -8.94%. Consider `CN(C)c1nc(Nc2ccc(Cl)c(Cl)c2)nc(N(C)C)n1`, for which the inhibition was -14.7%. Regarding `CCc1cc(C(=O)Nc2nnc(C3CC3)s2)sc1C`, the inhibition is -10.9%. For `NC(=O)Nc1ccc(C(=O)OCC(=O)NC2CCCc3ccccc32)cc1` (stereo not drawn), the inhibition was 3.37%. As for `CC(=O)C1C(c2ccc(Cl)cc2)NC(=O)NC1(O)C(F)(F)F` (stereo not drawn), the inhibition was -6.38%. Regarding `CCCN(CC1CC1)C(=O)COC(=O)c1ccc(C)cc1O`, the inhibition was -16%. For the compound `COc1ccc([C@H]2CC(=O)C=C(c3ccc(CO)cc3)C2)cc1`, the inhibition was -11%. With `O=C(NCc1ccc2c(c1)OCO2)c1cc([N+](=O)[O-])ccc1N1CCOCC1`, the inhibition is 46.4%. In the case of `CCOC(=O)c1c(-c2ccccc2)oc2cc(Br)c(O)c(C=O)c12` it was 100% (active); in that of `CC1CCCCC1NC(=O)Cn1c(=O)cnc2ccccc21` (stereo not drawn), 0.34%; in that of `COc1ccc(CCNc2nc3ccc(C)cc3n3cnnc23)cc1OC`, -23.4%. In the case of `CCOc1ccc(NC(=O)CN(C)C(=O)Cc2sc(C)nc2-c2ccc(F)cc2)cc1OCC`, the inhibition is -4.92%. Turning to `COc1ccc(-c2nc3cnccn3c2NC2CCCCC2)cc1-c1cccc(Cl)c1`, the inhibition is 105% (active). For `CC1Sc2ccc(C(=O)NCc3ccccc3Cl)cc2NC1=O` (stereo not drawn), the inhibition is -22.7%.

In the case of `Cc1cc(C)cc(NS(=O)(=O)c2ccc(Oc3ncc(C(F)(F)F)cc3Cl)cc2)c1`, the inhibition was 118% (active). `CN1CCN(C(=O)c2ccc(-c3ccc(Br)cc3)o2)CC1`: the inhibition was 44%. For `CCC1(CC)Cc2ccccc2-c2nc3ccccc3c(=O)n21`, the inhibition is 1.88%. `O=C1c2ccccc2NC(c2ccc(-c3cccc(Cl)c3)o2)N1O` (stereo not drawn): the inhibition is 85.5% (active). In the case of `CC(=O)Oc1ccccc1C(=O)Nc1ncc([N+](=O)[O-])s1`, the inhibition is 76.2% (active). As to `Cc1sc2ncnc(N3CCC(C(=O)Nc4ccc(F)cc4Cl)CC3)c2c1C`, the inhibition is 4.03%. Take `Cc1cccc(OCC(=O)NCC(=O)N/N=C/c2ccc(N(C)C)cc2)c1`: the inhibition is 4.13%. Regarding `Cc1c(C(=O)N2CCCc3ccccc32)sc2nc(-c3ccccc3)cn12`, the inhibition was 36.7%. Regarding `Cc1ccc(NC(=O)C2CC2)cc1S(=O)(=O)N1CCOCC1`, the inhibition was -16%. As to `O=C(CNC(=O)c1ccco1)NNC(=O)c1ccc(Br)cc1`, the inhibition is 5.78%. With `CCCCn1c(CN2CCN(CCO)CC2)nc2ccccc21`, the inhibition was -13.9%.

Consider `CCn1c(=N)n(CC(=O)c2cccc(OC)c2)c2ccccc21`, for which the inhibition was -13.1%. For the compound `COc1ccc(Cc2nnc(N/N=C/c3ccccc3O)[nH]c2=O)cc1OC`, the inhibition is 106% (active). Turning to `COc1cc(-c2cc(C(=O)OCC(=O)Nc3ccc4c(c3)OCO4)c3ccccc3n2)cc(OC)c1OC`, the inhibition is -14.5%.

As to `Cc1nc2ccc(NC(=O)c3cccc(S(=O)(=O)N4CCOCC4)c3)cc2s1`, the inhibition is -13.4%. `CC(CNC(=O)Cn1cnc2c(OCc3ccccc3)ncnc21)c1ccccc1` (stereo not drawn): the inhibition is -8.55%. In the case of `CCOC(=O)CSC1=C(C#N)C(c2sccc2C)CC(=O)N1` (stereo not drawn), the inhibition was 78.4% (active). For `O=C(/C=C/c1ccc2c(c1)OCCO2)c1ccc(O)cc1`, the inhibition was 19.1%. For the compound `COc1ccc(/C=C/C(=O)Nc2ccc(C)cc2)cc1S(=O)(=O)N1CCOCC1`, the inhibition is -2.38%. Turning to `Oc1c(C=Nc2cccc3nsnc23)ccc2ccccc12`, the inhibition is 87.2% (active).

As for `CCCCOC(=O)Cn1c(=N)n(CCN(CC)CC)c2ccccc21`, the inhibition was 0.539%.

As to `CCOC(=O)C1CCCN(C(=O)CSc2nnc3nc(C)cc(C)n23)C1` (stereo not drawn), the inhibition was 8.11%. For `CC1CCCCC12NC(=O)N(CC(=O)N1CCN(c3ccccc3)CC1)C2=O` (stereo not drawn), the inhibition was -3.2%. For `CCCCCCOc1ccc(OC(=O)c2cccnc2)cc1`, the inhibition was 86.1% (active). The value for `COc1cccc(CNC(=O)CCCC(=O)Nc2cccc([N+](=O)[O-])c2)c1` was -9.18%; that for `O=C(Nc1cc(S(=O)(=O)N2CCCCC2)ccc1Cl)C1COc2ccccc2O1` (stereo not drawn) was -13.5%; that for `CCOc1ccc(Br)cc1S(=O)(=O)Nc1ccc(S(=O)(=O)Nc2cc(C)on2)cc1` was -12.8%. In the case of `COCCCNC(=O)CSc1nc2ccc(N3CCOCC3)cc2c(=O)n1CCc1ccccc1` it was 20.5%. Take `N#CCc1ccc(OC(=O)c2cccnc2)cc1`: the inhibition was 9.72%. Take `O=C(Nc1cn(-c2ccccc2)nc1-c1ccccc1)c1ccccc1`: the inhibition is -3.4%. On to `Cn1nnnc1SCC(=O)Nc1sccc1C(N)=O`, for which the inhibition is -11.4%.

`S=c1[nH]nc(-c2cc(-c3ccccc3)n[nH]2)n1/N=C/c1c2ccccc2cc2ccccc12`: the inhibition was 48%.

With `Cc1c(O)c(C)c2c(c1O)C(=O)C[C@@H](c1ccccc1)O2`, the inhibition is 1.32%. As to `CCCc1cc(=O)[nH]c(SCC(=O)OCc2ccccc2)n1`, the inhibition is 4.11%. In the case of `Cc1cc(N=Nc2ccc3ccccc3c2)ccc1O` it was 112% (active). In the case of `COc1ccc(CNc2nc(NCc3ccc(OC)cc3)c3ncn(C4CCCC4)c3n2)cc1` it was 62.8%. Take `COc1ccc(C2(C)ON(c3ccccc3C(F)(F)F)C2=O)cc1` (stereo not drawn): the inhibition is 6.61%. In the case of `Cc1nn(-c2ccccc2)nc1C(=O)OCC(=O)N1CCCCC1C` (stereo not drawn), the inhibition was 3.22%. With `O=C(CCc1ccccc1)Nc1ncc([N+](=O)[O-])s1`, the inhibition was 23.5%. As to `O=C(NCCc1ccccc1)C1CCN(S(=O)(=O)c2ccc(Br)s2)CC1`, the inhibition was -3.18%. In the case of `COC(=O)CSc1ncnc2c1cnn2-c1ccc(C)cc1C` it was 8.04%; in that of `O=C(C[C@@H]1C/C=C\CCC(=O)OC[C@@H]2CCCN2C1=O)NCCO`, -0.206%; in that of `CC1CCCCC1NC(=O)Cn1cnc2c1c(=O)n(C)c(=O)n2C` (stereo not drawn), -15.5%. Take `CN(C)c1ccc(/C=C/C(=O)c2ccc(O)cc2)cc1[N+](=O)[O-]`: the inhibition is 26.4%. `CCn1c(C)c(C)c2cc(C(=O)N3CCN(c4cccc(C)c4C)CC3)ccc21`: the inhibition was 120% (active). `O=C(COc1ccc(Br)cc1F)NCC1(N2CCCCC2)CCCCC1`: the inhibition is 1.3%.

Consider `COc1ccc(/C=C/C(=O)Nc2cccnc2)cc1OC`, for which the inhibition was 4.4%. In the case of `CN(CC(=O)NCCc1ccc(S(N)(=O)=O)cc1)CC(=O)Nc1ccc(F)c(F)c1F` it was -16.9%; in that of `Cc1csc(NC(=O)NC2(C(F)(F)F)Oc3ccccc3O2)n1`, 36.6%.

In the case of `CN(CC(=O)NC1CCN(Cc2ccccc2)CC1)S(=O)(=O)c1ccc(Cl)s1`, the inhibition was -6.54%.

As for `CC(=O)CCC(=O)c1ccc2ccccc2c1`, the inhibition is -3.91%.

Turning to `O=C(/C=C/c1ccc(F)cc1)Nc1cccc(S(=O)(=O)Nc2cccc(C(F)(F)F)c2)c1`, the inhibition was 2.9%. With `CCN(CC)C(=O)c1nc[nH]c1C(=O)N(C)Cc1ccccc1`, the inhibition is -14.8%.

As for `CC(C)CN(Cc1c(O)ccc2c(=O)c(-c3ccccc3)coc12)CC(C)C`, the inhibition was -0.974%. Regarding `COc1ccc2sc(-c3ccc(N(C)C)cc3)c(C#CCO)c2c1`, the inhibition is 113% (active).

For `CN(C(=O)c1cccc(NC(=O)Cc2ccc([N+](=O)[O-])cc2)c1)C1CCC1`, the inhibition is 1.28%.

For `Cc1ccc2c(c1)C1C[N+](C)(CC(=O)c3ccccc3)CCC1N2C(=O)c1ccccc1Cl` (stereo not drawn), the inhibition is -11.4%. The value for `COc1cccc(NC(=O)COC(=O)c2ccc3ccccc3n2)c1` was -12.4%; that for `CCCC(=O)Nc1nc2ccc(NC(=O)c3cccnc3)cc2s1` was 47.6%.

Regarding `Cc1nnsc1C(=O)Nc1cccc(Cl)c1C`, the inhibition was 4.62%. The value for `Cc1cccc(N2CCN(C(=O)COCc3cc(-c4ccc5c(c4)OCO5)on3)CC2)c1C` was 121% (active).

Regarding `Cc1cccc(NC(=O)c2nc(S(=O)(=O)Cc3ccccc3)ncc2Cl)c1`, the inhibition was 109% (active). As to `CCCCCCc1cc2cc(-c3nnc(-c4ccccc4)o3)c(=O)oc2cc1O`, the inhibition was 118% (active). For `COc1cccc(-c2cc3nc4c(c(N5CCC6(CC5)OCCO6)n3n2)CCCC4)c1`, the inhibition was 90.5% (active).

Regarding `Cc1cccc(NC(=O)c2nc[nH]c2C(=O)NCC(=O)OCc2ccccc2)c1`, the inhibition was -0.27%. The value for `CN(CC(=O)NCCc1ccc(S(N)(=O)=O)cc1)CC(=O)Nc1ccc(Cl)cc1` was -12.5%. With `Nn1c(SCC(=O)Nc2ccc3c(c2)CCC3)nnc1C1CC1`, the inhibition was -6.39%.
